Test results reported in the supplement of paper PMC11732987, “Enantioselective OTUD7B fragment discovery through chemoproteomics screening and high-throughput optimisation” (Communications Chemistry, 2025).

Key:
Experiment in all cases: log2 ratio of Biotin-Ahx-Ub-VS probe labelling (fragment/DMSO); higher = less target engagement (more negative = stronger competition), active = hit call of the paper (q ≤ 0.05, log2 ratio ≤ -1)
Settings in all cases: compound concentration: 200 uM; treatment time: 3 h
[1] = target: USP34 (UniProt Q70CQ2)
Procedure, shortened: (§1)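 Labelled DUBs were enriched with NeutrAvidin, digested with LysC and trypsin, and run by diaPASEF LC-MS/MS. The labelling used Biotin-Ahx-Ub-VS at 0.5 µM final for 1 h on HEK293T lysate (495 µg per sample) previously treated in triplicate with fragment at 200 µM or vehicle for 3 h. Values are average log2 fragment/vehicle ratios by unpaired t-test on global-median-normalised Spectronaut quantities of proteins with ≥2 unique peptides.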

[2] = target: T1, USP36 (UniProt Q9P275)
T1 sequence (whole entry): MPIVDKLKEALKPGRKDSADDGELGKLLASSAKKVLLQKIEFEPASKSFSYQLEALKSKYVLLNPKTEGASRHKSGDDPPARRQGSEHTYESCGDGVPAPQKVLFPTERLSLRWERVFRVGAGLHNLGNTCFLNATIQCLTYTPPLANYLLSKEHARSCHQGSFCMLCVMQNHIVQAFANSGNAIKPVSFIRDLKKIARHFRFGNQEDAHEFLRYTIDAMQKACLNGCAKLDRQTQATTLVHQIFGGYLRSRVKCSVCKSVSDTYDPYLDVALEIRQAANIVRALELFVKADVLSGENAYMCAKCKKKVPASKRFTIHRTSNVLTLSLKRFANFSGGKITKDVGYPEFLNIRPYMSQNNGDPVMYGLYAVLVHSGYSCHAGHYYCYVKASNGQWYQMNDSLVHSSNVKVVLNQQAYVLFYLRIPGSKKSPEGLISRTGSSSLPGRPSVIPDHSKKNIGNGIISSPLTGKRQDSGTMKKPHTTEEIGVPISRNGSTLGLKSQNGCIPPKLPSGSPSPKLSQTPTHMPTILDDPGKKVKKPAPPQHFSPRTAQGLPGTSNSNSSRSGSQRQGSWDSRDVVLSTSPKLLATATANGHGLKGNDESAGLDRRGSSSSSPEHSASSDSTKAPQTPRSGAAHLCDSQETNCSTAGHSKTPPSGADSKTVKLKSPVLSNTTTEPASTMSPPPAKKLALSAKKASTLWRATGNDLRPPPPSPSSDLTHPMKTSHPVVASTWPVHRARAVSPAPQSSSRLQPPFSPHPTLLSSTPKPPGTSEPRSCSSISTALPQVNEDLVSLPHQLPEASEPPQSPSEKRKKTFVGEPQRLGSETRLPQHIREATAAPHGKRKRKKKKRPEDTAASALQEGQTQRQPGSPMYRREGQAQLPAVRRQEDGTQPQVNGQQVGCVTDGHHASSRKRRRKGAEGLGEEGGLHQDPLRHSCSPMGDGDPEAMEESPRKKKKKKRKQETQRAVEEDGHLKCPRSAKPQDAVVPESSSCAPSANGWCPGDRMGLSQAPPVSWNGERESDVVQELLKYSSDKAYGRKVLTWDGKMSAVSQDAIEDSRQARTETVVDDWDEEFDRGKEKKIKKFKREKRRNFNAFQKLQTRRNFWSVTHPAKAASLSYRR
Procedure, shortened: as §1

[3] = target: T2, USP38 (UniProt Q8NB14)
T2 sequence (whole entry): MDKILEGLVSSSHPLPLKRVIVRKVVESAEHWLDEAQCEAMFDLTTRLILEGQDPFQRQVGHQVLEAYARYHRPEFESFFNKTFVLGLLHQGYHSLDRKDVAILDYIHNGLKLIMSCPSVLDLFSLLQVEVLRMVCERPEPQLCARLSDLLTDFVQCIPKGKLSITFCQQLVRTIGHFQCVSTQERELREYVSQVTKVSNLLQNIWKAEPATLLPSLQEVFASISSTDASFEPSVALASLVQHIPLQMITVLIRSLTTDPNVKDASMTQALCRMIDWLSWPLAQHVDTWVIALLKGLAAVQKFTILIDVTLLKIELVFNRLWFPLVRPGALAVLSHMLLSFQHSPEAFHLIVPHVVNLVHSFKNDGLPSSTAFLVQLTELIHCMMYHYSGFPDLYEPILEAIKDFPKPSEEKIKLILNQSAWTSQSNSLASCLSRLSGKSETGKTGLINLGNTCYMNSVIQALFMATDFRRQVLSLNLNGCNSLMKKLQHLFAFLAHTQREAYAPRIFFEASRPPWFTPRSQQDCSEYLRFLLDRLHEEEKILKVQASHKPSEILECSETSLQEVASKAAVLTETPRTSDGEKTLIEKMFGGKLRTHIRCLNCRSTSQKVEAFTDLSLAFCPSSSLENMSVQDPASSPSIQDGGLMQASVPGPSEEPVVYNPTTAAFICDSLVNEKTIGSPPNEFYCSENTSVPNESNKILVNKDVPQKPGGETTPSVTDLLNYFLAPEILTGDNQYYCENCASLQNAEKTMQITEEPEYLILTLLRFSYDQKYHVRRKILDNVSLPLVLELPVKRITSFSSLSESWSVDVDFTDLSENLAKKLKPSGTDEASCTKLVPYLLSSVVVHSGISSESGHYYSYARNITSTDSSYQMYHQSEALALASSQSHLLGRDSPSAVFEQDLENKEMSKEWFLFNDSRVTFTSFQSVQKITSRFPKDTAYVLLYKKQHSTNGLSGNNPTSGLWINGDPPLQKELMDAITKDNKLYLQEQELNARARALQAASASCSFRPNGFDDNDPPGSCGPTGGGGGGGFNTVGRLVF
Procedure, shortened: as §1

[4] = target: T3, USP39 (UniProt Q53GS9)
T3 sequence (whole entry): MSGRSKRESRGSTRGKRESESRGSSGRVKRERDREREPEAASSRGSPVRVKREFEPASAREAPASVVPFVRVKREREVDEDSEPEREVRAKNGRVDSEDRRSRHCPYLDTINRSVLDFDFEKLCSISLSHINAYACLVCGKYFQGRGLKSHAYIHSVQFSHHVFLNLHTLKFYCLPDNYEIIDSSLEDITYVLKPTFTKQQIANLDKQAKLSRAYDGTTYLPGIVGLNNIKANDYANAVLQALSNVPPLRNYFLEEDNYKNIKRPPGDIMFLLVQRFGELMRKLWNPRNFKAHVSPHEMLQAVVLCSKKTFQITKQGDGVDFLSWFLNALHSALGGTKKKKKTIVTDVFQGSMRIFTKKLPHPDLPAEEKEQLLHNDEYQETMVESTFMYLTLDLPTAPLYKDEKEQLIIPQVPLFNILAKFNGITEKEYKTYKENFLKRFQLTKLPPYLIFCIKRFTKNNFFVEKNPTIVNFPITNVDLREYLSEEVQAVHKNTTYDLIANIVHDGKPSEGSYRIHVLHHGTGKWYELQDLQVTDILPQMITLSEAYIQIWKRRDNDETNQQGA
Procedure, shortened: as §1

[5] = target: T4, USP4 (UniProt Q13107)
T4 sequence (whole entry): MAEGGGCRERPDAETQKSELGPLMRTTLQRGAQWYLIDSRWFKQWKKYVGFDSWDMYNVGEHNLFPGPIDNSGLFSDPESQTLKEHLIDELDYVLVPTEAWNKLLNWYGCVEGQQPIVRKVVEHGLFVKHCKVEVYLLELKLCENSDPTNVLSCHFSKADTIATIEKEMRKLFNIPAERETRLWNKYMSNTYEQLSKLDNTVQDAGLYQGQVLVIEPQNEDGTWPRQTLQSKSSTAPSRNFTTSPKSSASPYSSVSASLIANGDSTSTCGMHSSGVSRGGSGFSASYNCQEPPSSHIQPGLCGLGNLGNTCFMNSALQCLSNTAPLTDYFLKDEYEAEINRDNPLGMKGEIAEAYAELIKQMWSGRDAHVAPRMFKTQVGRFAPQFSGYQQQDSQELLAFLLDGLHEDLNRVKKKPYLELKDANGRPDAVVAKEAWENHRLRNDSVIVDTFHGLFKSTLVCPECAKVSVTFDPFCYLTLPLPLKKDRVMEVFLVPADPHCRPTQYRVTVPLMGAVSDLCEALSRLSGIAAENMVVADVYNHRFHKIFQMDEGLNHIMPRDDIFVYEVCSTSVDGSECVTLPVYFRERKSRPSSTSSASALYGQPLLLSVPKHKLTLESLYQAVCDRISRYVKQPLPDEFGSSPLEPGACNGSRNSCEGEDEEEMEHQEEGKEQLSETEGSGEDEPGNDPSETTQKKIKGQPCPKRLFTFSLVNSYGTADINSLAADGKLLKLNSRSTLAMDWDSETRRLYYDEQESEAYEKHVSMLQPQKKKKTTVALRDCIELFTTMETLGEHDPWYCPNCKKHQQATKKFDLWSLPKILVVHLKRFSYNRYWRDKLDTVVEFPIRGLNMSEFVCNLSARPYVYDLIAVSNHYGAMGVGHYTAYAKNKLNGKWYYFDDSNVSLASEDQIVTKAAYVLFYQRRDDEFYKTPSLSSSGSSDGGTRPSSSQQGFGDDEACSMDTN
Procedure, shortened: as §1

Measured: log2 ratio of Biotin-Ahx-Ub-VS probe labelling

Sequence of USP34 (Q70CQ2 whole entry, the tested form may be a part): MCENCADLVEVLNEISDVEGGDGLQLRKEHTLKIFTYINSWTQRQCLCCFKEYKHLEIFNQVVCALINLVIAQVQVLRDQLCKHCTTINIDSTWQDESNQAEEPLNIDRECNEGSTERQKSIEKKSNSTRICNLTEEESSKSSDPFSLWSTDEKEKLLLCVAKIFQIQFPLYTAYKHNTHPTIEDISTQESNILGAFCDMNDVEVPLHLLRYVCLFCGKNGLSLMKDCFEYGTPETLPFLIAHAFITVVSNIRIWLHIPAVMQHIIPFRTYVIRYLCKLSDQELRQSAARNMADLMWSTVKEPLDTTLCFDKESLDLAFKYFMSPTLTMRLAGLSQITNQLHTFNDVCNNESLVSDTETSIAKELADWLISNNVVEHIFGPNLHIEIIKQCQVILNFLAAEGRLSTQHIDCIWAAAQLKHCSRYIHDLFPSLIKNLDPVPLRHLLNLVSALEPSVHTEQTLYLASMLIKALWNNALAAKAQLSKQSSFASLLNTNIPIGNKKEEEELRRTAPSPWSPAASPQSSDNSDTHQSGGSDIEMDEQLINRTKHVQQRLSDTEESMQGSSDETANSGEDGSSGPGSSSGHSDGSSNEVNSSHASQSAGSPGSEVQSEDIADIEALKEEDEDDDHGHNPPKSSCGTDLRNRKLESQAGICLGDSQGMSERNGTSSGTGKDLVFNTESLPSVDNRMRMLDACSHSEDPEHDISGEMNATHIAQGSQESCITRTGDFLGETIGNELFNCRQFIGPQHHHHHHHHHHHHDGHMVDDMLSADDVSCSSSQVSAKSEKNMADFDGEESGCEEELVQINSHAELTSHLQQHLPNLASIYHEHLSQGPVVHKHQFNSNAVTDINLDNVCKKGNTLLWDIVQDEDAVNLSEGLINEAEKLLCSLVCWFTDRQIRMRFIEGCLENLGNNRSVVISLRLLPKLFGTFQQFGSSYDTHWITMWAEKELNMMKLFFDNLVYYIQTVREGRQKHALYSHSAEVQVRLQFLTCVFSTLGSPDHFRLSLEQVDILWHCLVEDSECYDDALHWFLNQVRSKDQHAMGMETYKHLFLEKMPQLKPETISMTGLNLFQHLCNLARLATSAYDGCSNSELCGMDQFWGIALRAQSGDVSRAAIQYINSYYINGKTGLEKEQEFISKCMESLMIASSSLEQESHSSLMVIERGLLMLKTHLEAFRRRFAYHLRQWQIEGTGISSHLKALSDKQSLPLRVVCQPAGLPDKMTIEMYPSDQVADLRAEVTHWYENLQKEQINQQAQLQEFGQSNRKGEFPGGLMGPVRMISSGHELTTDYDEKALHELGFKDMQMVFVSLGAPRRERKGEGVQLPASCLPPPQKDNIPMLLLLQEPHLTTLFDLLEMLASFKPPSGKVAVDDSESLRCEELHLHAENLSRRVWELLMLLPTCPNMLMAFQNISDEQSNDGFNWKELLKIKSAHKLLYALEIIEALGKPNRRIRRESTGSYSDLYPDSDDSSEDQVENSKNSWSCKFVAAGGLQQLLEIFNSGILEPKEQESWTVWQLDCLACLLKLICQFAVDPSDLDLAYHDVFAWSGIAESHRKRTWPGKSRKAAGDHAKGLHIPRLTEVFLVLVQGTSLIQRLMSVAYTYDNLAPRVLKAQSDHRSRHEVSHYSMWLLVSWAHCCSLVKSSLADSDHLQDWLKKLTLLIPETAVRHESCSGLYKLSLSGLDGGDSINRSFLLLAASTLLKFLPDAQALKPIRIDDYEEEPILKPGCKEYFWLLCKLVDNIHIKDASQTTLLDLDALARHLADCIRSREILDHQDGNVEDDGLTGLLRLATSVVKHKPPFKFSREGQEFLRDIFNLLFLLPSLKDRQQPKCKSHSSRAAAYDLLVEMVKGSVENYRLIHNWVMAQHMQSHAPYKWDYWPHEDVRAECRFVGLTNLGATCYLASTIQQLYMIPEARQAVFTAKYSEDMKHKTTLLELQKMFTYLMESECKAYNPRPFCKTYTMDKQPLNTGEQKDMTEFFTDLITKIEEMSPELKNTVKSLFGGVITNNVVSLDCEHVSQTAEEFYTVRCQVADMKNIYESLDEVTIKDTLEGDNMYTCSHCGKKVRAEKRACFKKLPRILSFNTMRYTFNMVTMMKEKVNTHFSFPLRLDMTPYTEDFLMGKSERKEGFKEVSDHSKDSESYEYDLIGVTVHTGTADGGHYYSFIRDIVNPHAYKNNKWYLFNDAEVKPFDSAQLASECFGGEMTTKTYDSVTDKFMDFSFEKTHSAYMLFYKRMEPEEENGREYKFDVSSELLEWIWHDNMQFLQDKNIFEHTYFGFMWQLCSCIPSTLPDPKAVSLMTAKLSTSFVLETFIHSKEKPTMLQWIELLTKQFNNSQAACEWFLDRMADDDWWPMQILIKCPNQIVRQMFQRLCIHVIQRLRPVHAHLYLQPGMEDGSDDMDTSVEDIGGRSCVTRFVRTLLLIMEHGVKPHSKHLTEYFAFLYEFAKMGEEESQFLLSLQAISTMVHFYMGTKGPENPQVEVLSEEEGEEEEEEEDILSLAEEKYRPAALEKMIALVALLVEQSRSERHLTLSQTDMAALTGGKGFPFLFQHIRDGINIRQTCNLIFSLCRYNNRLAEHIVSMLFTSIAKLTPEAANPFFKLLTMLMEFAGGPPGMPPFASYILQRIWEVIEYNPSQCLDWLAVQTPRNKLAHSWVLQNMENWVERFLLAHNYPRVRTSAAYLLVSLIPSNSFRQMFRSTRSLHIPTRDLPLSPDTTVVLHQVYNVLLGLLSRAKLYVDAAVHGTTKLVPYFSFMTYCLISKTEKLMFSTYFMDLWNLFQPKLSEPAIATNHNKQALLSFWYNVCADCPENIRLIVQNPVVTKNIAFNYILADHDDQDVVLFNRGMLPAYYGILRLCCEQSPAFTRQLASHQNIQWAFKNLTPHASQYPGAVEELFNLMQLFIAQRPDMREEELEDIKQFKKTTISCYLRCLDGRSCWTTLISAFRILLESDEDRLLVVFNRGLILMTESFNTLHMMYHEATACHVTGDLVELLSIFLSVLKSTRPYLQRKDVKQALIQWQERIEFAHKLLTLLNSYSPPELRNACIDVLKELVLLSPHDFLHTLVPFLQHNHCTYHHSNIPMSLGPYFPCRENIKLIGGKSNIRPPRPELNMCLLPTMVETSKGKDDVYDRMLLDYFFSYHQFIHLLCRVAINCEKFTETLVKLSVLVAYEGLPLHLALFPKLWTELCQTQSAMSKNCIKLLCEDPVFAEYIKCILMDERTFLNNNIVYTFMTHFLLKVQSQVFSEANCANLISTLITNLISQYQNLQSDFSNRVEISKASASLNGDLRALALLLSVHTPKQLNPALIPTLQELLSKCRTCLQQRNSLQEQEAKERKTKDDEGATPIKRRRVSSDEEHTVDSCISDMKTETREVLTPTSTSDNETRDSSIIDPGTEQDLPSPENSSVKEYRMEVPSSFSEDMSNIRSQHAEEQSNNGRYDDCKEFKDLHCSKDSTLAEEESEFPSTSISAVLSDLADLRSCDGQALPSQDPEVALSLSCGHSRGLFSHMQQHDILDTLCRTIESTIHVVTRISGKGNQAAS

O=C(CCl)Nc1cc(Cl)ccc1C(=O)O
inactive: [1] 0.243 | [2] 0.209 | [3] 0.105 | [4] 0.562 | [5] 0.12
